# Results: the supplement of paper PMC6555819
# Experiments:
# Test in all cases: PBM binding z-score (relative to random genomic background probes); higher = stronger binding; sequences stand for … in GC…GCGATTGACAGCGTAGAATGAAGG
# [1] = test system: FXR:RXRa (NR concentration 270 nM, RXRa partner concentration 90 nM)
# Summary of the method: (§1)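 Regression normalization was applied to scanned fluorescence from custom Agilent 4×180K protein-binding microarrays. Before scanning, arrays were incubated 1 h with ligand-free nuclear receptor dimers, and binding was detected with antibodies against each partner (one per run). Binding z-scores use the random background probes as reference.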
# [2] = test system: LXRa:RXRa (NR concentration 270 nM, RXRa partner concentration 90 nM)
# Summary of the method: as §1
# [3] = test system: LXRa homodimer (NR concentration 270 nM)
# Summary of the method: as §1
# [4] = test system: LXRb:RXRa (NR concentration 270 nM, RXRa partner concentration 90 nM)
# Summary of the method: as §1
# [5] = test system: LXRb homodimer (NR concentration 270 nM)
# Summary of the method: as §1
# [6] = test system: PPARa:RXRa (NR concentration 270 nM, RXRa partner concentration 90 nM)
# Summary of the method: as §1
# [7] = test system: PPARg:RXRa (NR concentration 180 nM, RXRa partner concentration 90 nM)
# Summary of the method: as §1
# [8] = test system: PPARg:RXRa 270nM:90nM, anti-RXR (NR concentration 270 nM, RXRa partner concentration 90 nM)
# Summary of the method: as §1
# [9] = test system: PPARg:RXRa 30nM:10nM, anti-RXR (NR concentration 30 nM, RXRa partner concentration 10 nM)
# Summary of the method: as §1
# [10] = test system: PPARg:RXRa 90nM:30nM, anti-RXR (NR concentration 90 nM, RXRa partner concentration 30 nM)
# Summary of the method: as §1
# [11] = test system: PPARg:RXRa DBDmut IVT, anti-RXR (DBD mutation: RXRa K156A/R161A, NR concentration 270 nM, RXRa partner concentration 90 nM)
# Summary of the method: as §1
# [12] = test system: PPARg:RXRa IVT, anti-PPARg (NR concentration 270 nM, RXRa partner concentration 90 nM)
# Summary of the method: as §1
# [13] = test system: PPARg DBDmut:RXRa IVT, anti-PPARg (DBD mutation: PPARg1 K132A/R137A, NR concentration 270 nM, RXRa partner concentration 90 nM)
# Summary of the method: as §1
# [14] = test system: PPARg DBDmut IVT, anti-PPARg (DBD mutation: PPARg1 K132A/R137A, NR concentration 270 nM)
# Summary of the method: as §1
# [15] = test system: PPARg homodimer (NR concentration 180 nM)
# Summary of the method: as §1
# [16] = test system: PXR:RXRa (NR concentration 270 nM, RXRa partner concentration 90 nM)
# Summary of the method: as §1
# [17] = test system: PXR homodimer (NR concentration 270 nM)
# Summary of the method: as §1
# [18] = test system: RARa:RXR (NR concentration 270 nM, RXRa partner concentration 90 nM)
# Summary of the method: as §1
# [19] = test system: RARa homodimer (NR concentration 270 nM)
# Summary of the method: as §1
# [20] = test system: RARb:RXRa (NR concentration 270 nM, RXRa partner concentration 90 nM)
# Summary of the method: as §1
Sequence,PBM binding z-score [1],PBM binding z-score [2],PBM binding z-score [3],PBM binding z-score [4],PBM binding z-score [5],PBM binding z-score [6],PBM binding z-score [7],PBM binding z-score [8],PBM binding z-score [9],PBM binding z-score [10],PBM binding z-score [11],PBM binding z-score [12],PBM binding z-score [13],PBM binding z-score [14],PBM binding z-score [15],PBM binding z-score [16],PBM binding z-score [17],PBM binding z-score [18],PBM binding z-score [19],PBM binding z-score [20]
CCGACTGGGGCAGAAAGGTTGCCATACCATCCGG,-0.157,-0.408,-0.611,-0.446,-1.22,0.46,0.735,1.19,-0.155,0.7,1.37,1.17,-1.21,-1.54,-0.128,-0.241,-0.699,-0.0627,-0.964,0.6
CCTAGTGGGCCATCAGGTCATTGATATCAACGTT,1.47,1.04,0.915,1.63,-0.159,2.74,3.06,3.69,1.05,2.74,4.56,5.23,-0.169,0.327,1.35,1.62,0.58,1.86,0.517,1.94
ATCTCTAGGTAACAAGTTCAGTGTAAGAGAGGAC,0.924,0.672,0.835,0.727,1.14,1.52,1.37,2.11,0.896,1.48,3.42,2.96,0.813,1.82,1.08,1.61,2.33,1.09,1.11,1.78
CGTCCAAGGTCAATGCTAGGACAGTGAAAGCATT,6.19,4.43,0.325,3.53,0.27,5.19,3.96,4.09,1.22,2.76,3.02,3.24,-0.452,-0.465,1.7,3.22,0.241,3.44,-0.11,4.96
AGAACGAGGGCAATGAGTGGATAGCACGGGTGGC,0.0707,0.00914,-0.454,-0.474,-0.905,1.12,1.49,0.671,0.264,0.612,3.17,2.32,0.26,-0.542,-0.143,-0.0216,-0.0699,-0.0529,0.296,1.72
GGAACGAGGGCATTCGAGTTGATAGCGTGGCGAT,1.41,1.5,-0.572,-0.00424,-0.698,1.35,0.634,0.67,-0.488,0.214,3.44,2.02,-0.574,-0.961,0.0421,3.71,1.79,0.221,-0.388,1.85
CCTGCTAGGTCATGGTCAGTTAATCTACAGTATG,3.84,2.66,0.0744,1.97,-0.163,3.48,2.31,2.88,0.868,2.13,4.72,3.92,0.767,0.558,1.63,2.31,-0.286,2.62,0.426,3.96
